Measurements from PubChem BioAssay AID624160 (National Center for Advancing Translational Sciences (NCATS), 2012).
This is one part of the list. Records with an inconclusive call do not appear. Activity calls are given as the source filed them. Calls come from the whole dose curve; as a rule, active = well fitted inhibition curve with a large enough effect; inconclusive = small, poorly fitted or top-dose-only effect; inactive = no such curve, though single readings can be large or run the other way.

target: Histone-lysine N-methyltransferase 2A (Homo sapiens) (UniProt Q03164); assay: qHTS Fluorescence Polarization (FP) Assay for Inhibitors of MLL CXXC domain - DNA interaction: Fluorescein FP; conditions: MLL CXXC-DNA binding; note: nearly all actives have a fitted effect of over 80% in size
Sequence (Q03164 whole entry, looked up, the tested form may be a part): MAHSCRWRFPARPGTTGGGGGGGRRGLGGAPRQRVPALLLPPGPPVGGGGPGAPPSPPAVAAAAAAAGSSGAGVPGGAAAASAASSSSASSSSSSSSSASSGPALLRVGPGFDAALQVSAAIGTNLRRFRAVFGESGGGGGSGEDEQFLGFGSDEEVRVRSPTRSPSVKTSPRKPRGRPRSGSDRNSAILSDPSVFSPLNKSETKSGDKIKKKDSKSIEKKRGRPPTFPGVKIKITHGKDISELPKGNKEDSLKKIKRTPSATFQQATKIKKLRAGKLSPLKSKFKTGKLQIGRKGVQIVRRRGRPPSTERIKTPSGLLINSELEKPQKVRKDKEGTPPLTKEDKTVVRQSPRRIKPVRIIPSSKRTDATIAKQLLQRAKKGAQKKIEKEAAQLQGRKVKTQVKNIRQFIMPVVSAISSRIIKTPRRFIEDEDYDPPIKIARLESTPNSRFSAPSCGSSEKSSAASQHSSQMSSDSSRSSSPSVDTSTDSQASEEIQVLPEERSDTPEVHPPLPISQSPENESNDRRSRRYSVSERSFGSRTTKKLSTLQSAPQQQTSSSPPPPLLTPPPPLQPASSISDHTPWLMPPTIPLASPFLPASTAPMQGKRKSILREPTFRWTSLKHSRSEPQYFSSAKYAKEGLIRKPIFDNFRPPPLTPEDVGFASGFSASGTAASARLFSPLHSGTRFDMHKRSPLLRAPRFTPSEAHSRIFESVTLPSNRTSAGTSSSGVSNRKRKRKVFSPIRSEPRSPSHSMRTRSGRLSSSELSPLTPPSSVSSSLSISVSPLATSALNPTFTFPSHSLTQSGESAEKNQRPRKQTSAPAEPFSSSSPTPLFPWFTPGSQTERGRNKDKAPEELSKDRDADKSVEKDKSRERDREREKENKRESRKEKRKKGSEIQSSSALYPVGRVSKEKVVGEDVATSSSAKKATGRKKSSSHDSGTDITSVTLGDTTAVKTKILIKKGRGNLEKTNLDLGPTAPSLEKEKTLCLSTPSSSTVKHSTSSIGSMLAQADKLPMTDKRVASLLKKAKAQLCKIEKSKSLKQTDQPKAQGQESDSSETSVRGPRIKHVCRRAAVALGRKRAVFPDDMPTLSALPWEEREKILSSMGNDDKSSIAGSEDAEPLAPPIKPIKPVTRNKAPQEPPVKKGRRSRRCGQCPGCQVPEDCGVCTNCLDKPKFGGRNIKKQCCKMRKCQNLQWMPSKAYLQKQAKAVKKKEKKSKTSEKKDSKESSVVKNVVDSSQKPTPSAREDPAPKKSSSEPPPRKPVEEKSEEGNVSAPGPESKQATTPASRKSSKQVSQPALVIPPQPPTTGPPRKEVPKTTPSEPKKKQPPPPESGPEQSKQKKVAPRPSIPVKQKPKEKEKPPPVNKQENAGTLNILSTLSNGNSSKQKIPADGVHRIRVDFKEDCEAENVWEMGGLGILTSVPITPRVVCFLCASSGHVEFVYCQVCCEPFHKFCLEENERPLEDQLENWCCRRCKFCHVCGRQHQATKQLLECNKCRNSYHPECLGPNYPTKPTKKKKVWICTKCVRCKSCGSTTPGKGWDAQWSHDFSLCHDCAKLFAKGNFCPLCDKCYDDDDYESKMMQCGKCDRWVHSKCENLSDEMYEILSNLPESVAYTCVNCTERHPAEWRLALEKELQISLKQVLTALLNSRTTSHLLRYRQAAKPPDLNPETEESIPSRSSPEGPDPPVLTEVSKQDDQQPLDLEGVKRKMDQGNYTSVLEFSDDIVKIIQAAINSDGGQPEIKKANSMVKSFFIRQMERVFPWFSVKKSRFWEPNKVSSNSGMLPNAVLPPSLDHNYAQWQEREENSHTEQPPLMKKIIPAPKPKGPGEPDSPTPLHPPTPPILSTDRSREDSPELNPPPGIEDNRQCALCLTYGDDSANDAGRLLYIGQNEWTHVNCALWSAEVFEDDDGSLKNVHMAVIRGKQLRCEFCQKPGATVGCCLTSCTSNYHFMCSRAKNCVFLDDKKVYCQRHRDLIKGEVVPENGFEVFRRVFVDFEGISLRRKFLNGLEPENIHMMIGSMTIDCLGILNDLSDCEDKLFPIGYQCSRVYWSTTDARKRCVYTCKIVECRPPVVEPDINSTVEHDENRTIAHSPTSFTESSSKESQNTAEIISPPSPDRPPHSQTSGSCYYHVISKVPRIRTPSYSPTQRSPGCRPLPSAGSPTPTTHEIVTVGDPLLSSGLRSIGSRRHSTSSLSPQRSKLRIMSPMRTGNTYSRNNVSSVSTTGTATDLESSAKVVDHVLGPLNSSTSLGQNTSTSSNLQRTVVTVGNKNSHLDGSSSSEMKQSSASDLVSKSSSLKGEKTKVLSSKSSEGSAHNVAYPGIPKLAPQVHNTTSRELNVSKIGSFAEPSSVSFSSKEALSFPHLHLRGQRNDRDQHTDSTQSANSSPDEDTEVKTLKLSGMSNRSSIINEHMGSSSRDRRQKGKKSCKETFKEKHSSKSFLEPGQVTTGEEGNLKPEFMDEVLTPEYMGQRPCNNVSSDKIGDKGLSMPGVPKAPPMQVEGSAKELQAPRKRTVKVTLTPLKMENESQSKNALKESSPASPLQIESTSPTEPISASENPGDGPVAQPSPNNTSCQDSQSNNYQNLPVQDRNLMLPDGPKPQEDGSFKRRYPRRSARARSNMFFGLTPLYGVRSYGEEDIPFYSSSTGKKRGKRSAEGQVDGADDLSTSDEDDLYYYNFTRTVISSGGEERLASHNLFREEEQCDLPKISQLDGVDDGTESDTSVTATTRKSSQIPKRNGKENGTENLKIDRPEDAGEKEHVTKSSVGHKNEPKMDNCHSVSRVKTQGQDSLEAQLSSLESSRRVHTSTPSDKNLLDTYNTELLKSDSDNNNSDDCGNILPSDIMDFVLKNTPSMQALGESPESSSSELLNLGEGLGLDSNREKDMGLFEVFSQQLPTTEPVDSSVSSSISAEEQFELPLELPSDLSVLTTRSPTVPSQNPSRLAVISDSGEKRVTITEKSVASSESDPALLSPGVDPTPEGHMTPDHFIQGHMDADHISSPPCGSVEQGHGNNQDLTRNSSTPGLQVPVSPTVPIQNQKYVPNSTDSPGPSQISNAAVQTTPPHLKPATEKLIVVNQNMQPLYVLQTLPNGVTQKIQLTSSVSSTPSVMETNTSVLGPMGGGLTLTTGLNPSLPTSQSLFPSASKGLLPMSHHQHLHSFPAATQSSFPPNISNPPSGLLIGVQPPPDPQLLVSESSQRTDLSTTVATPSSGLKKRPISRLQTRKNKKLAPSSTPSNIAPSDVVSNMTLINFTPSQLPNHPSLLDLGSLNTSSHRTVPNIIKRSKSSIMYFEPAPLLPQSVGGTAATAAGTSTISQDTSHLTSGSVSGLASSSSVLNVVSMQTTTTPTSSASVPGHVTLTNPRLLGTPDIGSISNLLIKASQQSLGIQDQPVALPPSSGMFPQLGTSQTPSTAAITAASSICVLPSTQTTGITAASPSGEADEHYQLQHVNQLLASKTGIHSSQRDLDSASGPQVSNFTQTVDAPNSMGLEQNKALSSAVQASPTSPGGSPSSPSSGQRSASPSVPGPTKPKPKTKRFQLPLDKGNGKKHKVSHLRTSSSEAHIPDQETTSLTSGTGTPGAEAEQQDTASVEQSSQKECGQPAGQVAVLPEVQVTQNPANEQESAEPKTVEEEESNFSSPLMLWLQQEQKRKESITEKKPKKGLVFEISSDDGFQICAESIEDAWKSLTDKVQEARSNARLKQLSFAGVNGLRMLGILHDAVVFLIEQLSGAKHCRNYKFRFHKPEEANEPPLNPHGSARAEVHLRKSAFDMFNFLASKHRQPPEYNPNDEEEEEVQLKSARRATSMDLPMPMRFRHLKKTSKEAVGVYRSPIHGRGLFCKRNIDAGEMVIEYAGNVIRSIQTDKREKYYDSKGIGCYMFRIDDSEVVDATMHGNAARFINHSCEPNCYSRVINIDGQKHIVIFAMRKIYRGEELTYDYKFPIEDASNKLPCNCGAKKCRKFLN
Text: The MLL (Mixed Lineage Luekemia) gene is involved in chromosomal translocation that results in either acute lymphoid leukemia (ALL) or acute myeloid leukemia (AML). Chromasomal translocation of MLL gene is responsible for the fusion of N-terminal MLL to more than 60 different partner genes in frame. Many of the MLL partner genes contain transcription activation domains or function as transcriptional activators. Despite the heterogeneity of fusion partners, the N-terminus of MLL fusion proteins always consists of the N-terminal menin binding motif and the CXXC domain. The MLL-CXXC domain specifically recognizes unmethylated CpG sequences of the HOX-A gene. Disruption of the MLL-CXXC and HOX-A gene interaction leads to down regulation of HOX-A gene expression and may potentially reverse leukemogenesis. We have miniaturized and optimized an in-vitro assay to screen for inhibitors of the MLL-CXXC domain and HOX-A DNA interaction, which could have utility in MLL fusion leukemias.
This is a hit validation assay that tests this hits identified in the primary screen in this secondary screen, using flurescein FP as a read-out.
NIH Molecular Libraries Probe Production Network [MLPCN]
NIH Chemical Genomics Center [NCGC]
PI Name: John Bushweller, University of Virgina
The affinity purified MLL-CXXC domain, unlabeled HOX-A9 DNA strand, fluorescein (FLSN) labeled HOX-A9 DNA strand were kindly supplied by the laboratory of Dr. John Bushweller, University of Virginia. All reagents were stored in single use aliquots at -80C.
Assay buffer: 50 mM TRIS-HCl pH 7.5, 50 mM NaCl, 1 mM DTT. Add 0.05% BSA prior to reaction setup.
1.Dispense 1 ul of a 7 uM MLL-CXXC solution prepared in assay buffer into column 1-48.
2.Transfer 23 nl of compounds and unlabeled HOX-A9 per well.
3.Incubate for 5 minutes at ambient.
4.Dispense 1ul of a 50 nM FLSN-HOX-A9 solution prepared in assay buffer into columns 1-48
5.Centrifuge for 30 seconds at 1000 RPM.
6.Incubate for 30 minutes at ambient.
7.Read using the Envision reader fluorescent polarization protocol.
Potency is the fitted concentration of half-maximal effect.

Potency, active:
COc1ccc(-c2onc3ccc(C(C)=O)cc23)cc1 10 µM, COc1ccc(S(=O)(=O)/N=C2\C=C(NS(=O)(=O)c3ccccc3)C(=O)c3ccccc32)cc1 50.3 µM, O=C1NN(c2ccccc2)C(=O)/C1=C/c1ccc(-c2cccc(C(=O)O)c2)o1 100 µM, COc1cc(/C=C2/C(=O)NN(c3ccc(F)cc3)C2=O)cc([N+](=O)[O-])c1O 71.1 µM, CCOC(=O)/C(N=Nc1cc(C(=O)O)cc(C(=O)O)c1)=C(\O)CCl 6.33 µM
